KCNQ2 inh – inhibitors of rat KCNQ2 potassium channel. O88943. CHO-K1 KCNQ2, FluxOR thallium flux, 20 min; active compounds read low. B-score at 10 µM. actives 1.1% (n = 310,000). AID 2156;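 active = fluorescence ratio B-score at most minus 3 library SDs, with starting brightness B-score within 2 library SDs, cut at about -5.5 in these data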
KCNQ2 pot – enhances the rat KCNQ2 potassium channel; O88943; CHO-K1 KCNQ2, FluxOR thallium flux fluorescence; active compounds read high; B-score at 10 µM; actives 0.54% (n = 310,000);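 active = fluorescence ratio B-score at least 3 SD of library B-scores, with initial fluorescence B-score within 3 of them, cut at about 5.3 in these data; same plate scores as AID 2156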;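 note: B-score of peak minus minimum over baseline fluorescence ratio after K+ and Tl+ stimulus; positive B-score means potentiation of KCNQ2 with more thallium influx and brighter signal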
Kir21 confirm – confirmation of mouse Kir2.1 potassium channel inhibitors | shares compounds with KCNQ2 pot | Kir2.1-expressing cells, FluxOR thallium flux fluorescence; active compounds read low | Tl flux remaining, % of negative control (active compounds read low), % at 10 µM | actives 41% (n = 2,300);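 active = Primary-screen hit whose thallium flux fell at least 3 control SD below untreated wells in both duplicates, with normal baseline fluorescence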;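 note: 0% = blank wells without stimulus and 100% = stimulated no-compound controls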
HEK293 Tl flux – parental HEK293 activity in Kir2.1 inhibitor counter-screen | shares compounds with KCNQ2 pot | parental HEK293 cells, FluxOR thallium flux fluorescence; 0% = unstimulated blank wells | FluxOR signal as % of negative control (100 = no effect), % at 10 µM | actives 19% (n = 2,300) | AID 2105;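 active = dye signal at least 3 control SD above or below untreated wells in both duplicates, raw fluorescence within 3, either direction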;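 note: percent is based on the flux ratio of peak minus minimum fluorescence over baseline F0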
CHO-K1 Tl ctr – counter-screen for KCNQ2 potentiators: effect in parental CHO-K1 cells. shares compounds with KCNQ2 pot. FluxOR thallium flux fluorescence; zero = vehicle mean+3SD, 100% = vehicle-minus-blank window. activity increase over 3SD of controls, % at 10 µM. actives 43% (n = 1,200). AID 2282;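 active = signal rise of at least 3 SD above the untreated control mean, in both duplicate wells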;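 note: counter screen of KCNQ2 potentiator hits so any rise reflects channel-independent effects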
KCNQ1 sel pot – selectivity of KCNQ2 potentiators: effect on human KCNQ1 | CHO KCNQ1 stable, FluxOR thallium flux fluorescence; beyond 3SD, as % of vehicle-control signal | activation over 3SD threshold, % at 10 µM | actives 28% (n = 1,200) | shares compounds with KCNQ2 pot;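 active = fluorescence ratio rise of at least 3 SD of vehicle wells above their mean, in both replicate wells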;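 note: 0% = vehicle mean plus 3 SD and 100% = vehicle minus unstimulated blank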
Target sequence (P51787 whole entry, looked up): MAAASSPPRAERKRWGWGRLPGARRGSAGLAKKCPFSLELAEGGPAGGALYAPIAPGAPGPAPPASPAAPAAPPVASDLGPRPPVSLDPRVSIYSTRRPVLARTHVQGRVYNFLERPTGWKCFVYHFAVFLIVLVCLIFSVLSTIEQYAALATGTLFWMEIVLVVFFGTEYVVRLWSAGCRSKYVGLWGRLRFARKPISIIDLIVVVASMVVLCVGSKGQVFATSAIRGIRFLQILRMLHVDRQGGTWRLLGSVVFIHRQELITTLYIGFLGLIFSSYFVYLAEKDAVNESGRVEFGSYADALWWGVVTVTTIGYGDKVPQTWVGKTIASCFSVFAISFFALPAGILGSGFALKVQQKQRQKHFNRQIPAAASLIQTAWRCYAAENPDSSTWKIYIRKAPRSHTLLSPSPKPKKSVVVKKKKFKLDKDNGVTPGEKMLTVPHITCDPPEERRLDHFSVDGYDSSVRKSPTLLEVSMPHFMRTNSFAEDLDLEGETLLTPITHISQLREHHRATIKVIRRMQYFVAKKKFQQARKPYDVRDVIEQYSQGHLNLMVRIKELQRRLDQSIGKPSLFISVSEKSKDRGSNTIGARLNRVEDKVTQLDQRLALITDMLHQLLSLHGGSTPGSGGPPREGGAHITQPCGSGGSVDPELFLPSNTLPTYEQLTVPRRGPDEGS
KCNQ2 pot confirm – confirmation of rat KCNQ2 potassium channel potentiators; shares compounds with KCNQ2 pot; actives 68% (n = 1,200); CHO-KCNQ2 cells, FluxOR thallium flux fluorescence; potentiation, less the hit threshold, % at 10 µM;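 active = fluorescence ratio rising 3 SD or more over the vehicle control mean in both replicates, plus primary screen hit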;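 note: peak minus minimum thallium fluorescence divided by baseline after K/Tl stimulus; 0% = vehicle mean plus 3 SD and 100% = vehicle minus unstimulated blank difference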
Kir21 spec – mouse Kir2.1 off-target activity of KCNQ2 potentiators. shares compounds with KCNQ2 pot. HEK293 Kir2.1, FluxOR thallium flux fluorescence. activity over 3SD threshold, % at 10 µM. actives 2% (n = 1,200);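 active = fluorescence ratio rise of at least 3 SD above the vehicle-control mean, seen in both replicates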;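 note: 0% = vehicle mean plus 3 SD and 100% = vehicle minus no-stimulus blank window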
KCNQ2 W236L pot – rat KCNQ2 W236L mutant potentiation by KCNQ2 potentiators | shares compounds with KCNQ2 pot | CHO KCNQ2-W236L, automated patch clamp current | current increase over 3SD of negative controls (%), active compounds read high, % at 25 µM | actives 10% (n = 940) | AID 2558;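 active = current increase at least 3 SD of the untreated controls above them in both duplicate recordings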
Numbers without * were called inactive; i = inactive; / = not tested or not shown. Most compounds without a hit are left out; they make up all but 1.6% or so of the library.

SMILES | KCNQ2 inh | KCNQ2 pot | Kir21 confirm | HEK293 Tl flux | CHO-K1 Tl ctr | KCNQ1 sel pot | KCNQ2 pot confirm | Kir21 spec | others
COc1ccccc1OCC(O)Cn1nc(C)cc1C (centres undefined) | i | / | / | / | / | / | / | /
Cc1ccc(C)c(OCCCNCc2ccccc2)c1 | i | / | 23.5%* | i | / | / | / | /
CCOc1cccc(C(=O)Nc2ccc3c(c2)OCCO3)c1 | i | / | / | / | / | / | / | /
CC(NS(=O)(=O)c1ccc(Br)s1)c1ccccc1 (centres undefined) | i | 0.04 | 49.5%* | i | / | / | / | /
Cc1ccc(NC(=O)C2=C(c3ccccc3)S(=O)(=O)CCS2(=O)=O)cc1 | i | 2.83 | / | / | / | / | / | /
C=CCn1c(SCC(C)=O)nc2scc(-c3ccco3)c2c1=O | i | / | / | / | / | / | / | /
COc1cc(NC(C)CCCN)c2ncccc2c1Oc1ccccc1 (centres undefined) | i | 0.01 | / | / | / | / | / | /
Cc1cc(Cl)c(S(=O)(=O)N2CCN(c3ccc(F)cc3)CC2)cc1OCC(N)=O | i | 0.29 | / | / | / | / | / | /
Cc1c(NC(=O)COC(=O)c2cc(-c3cccc4ccccc34)nc3ccccc23)c(=O)n(-c2ccccc2)n1C | i | / | / | / | / | / | / | /
CC1(c2ccccc2)CC(C)(C)N2C(=O)/C(=C3\SC(=S)NC3=O)c3cccc1c32 (centres undefined) | i | 32.5* | i | i | -21.6 | -22.5 | 4.3* | -25.9 | KCNQ2 W236L pot=i
CCN(CC)S(=O)(=O)c1ccc2nc(CCl)[nH]c2c1 | i | / | / | / | / | / | / | /
c1ccc(N(c2ccccc2)c2nc(N3CCCC3)nc(-n3ccnc3)n2)cc1 | i | / | / | / | / | / | / | /
Cc1cc(Br)ccc1OCCNCc1ccccc1 | i | / | 25.0%* | i | / | / | / | /
S=C(Nc1ccccc1)N1CCCCC1 | i | 6.94* | i | i | -13.7 | 6.3* | -14.0 | -28.9
CCn1c2ccccc2c2cc(NC(=O)CNCC3CCCO3)ccc21 (centres undefined) | i | 1.85 | 48.0%* | i | / | / | / | /
Cc1ccc(CN2CCCN(Cc3cc(C)ccc3C)S2(=O)=O)cc1 | i | 7.33* | i | i | -26.0 | -20.2 | -22.1 | -27.1
CC(=O)c1ccc(N2CCN(C(=S)NCCCN(C)C)CC2)cc1 | i | / | / | / | / | / | / | /
Nc1nc(-c2ccco2)nn1S(=O)(=O)c1ccc(Cl)cc1 | i | 0.16 | / | / | / | / | / | /
CCN(CC(=O)Nc1ccc(OC)cc1)C(=O)c1oc2c(Cl)cccc2c1C | i | 0.26 | / | / | / | / | / | /
CN1CCC(N(C)C(=O)c2cc(=O)c3ccccc3o2)CC1 | i | / | i | i | / | / | / | /
Cc1ccc(C(=O)N/C(=C\c2cccs2)c2nc3ccccc3[nH]2)cc1 | i | / | / | / | / | / | / | /
CCCC(c1nnnn1CS(=O)(=O)c1ccc(C)cc1)N1CCN(c2ccc(F)cc2)CC1 (centres undefined) | i | / | / | / | / | / | / | /
COc1ccc(/C=C2/SC(=O)N(CCC(=O)Nc3ccc(C)cc3)C2=O)cc1OC | i | 0.85 | / | / | / | / | / | /
O=C(CNC(=O)c1ccccc1)Oc1cccc(Cl)c1 | i | / | / | / | / | / | / | /
